From PubChem BioAssay
Activity calls are given as the source filed them.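 Rule for the calls: active = NADPH fluorescence slope more negative than the mean of all samples by about 3 SD, 99.7% confidence; inactive = the rest.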

Biological target: Voltage-gated potassium channel subunit beta-2 (Rattus norvegicus) (UniProt P62483)
Test: enhancers of rat Kvbeta2 NADPH turnover – biochemical, NADPH fluorescence, primary screen (AID 623);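 note: fluorescence intensity change per second fitted from 20 to 320 s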
Settings: Recombinant KvBeta, NADPH fluorescence decrease slope, 10 min; at 10 µM; active compounds read low

Sequence of Voltage-gated potassium channel subunit beta-2 (Rattus norvegicus) (P62483 whole entry, looked up): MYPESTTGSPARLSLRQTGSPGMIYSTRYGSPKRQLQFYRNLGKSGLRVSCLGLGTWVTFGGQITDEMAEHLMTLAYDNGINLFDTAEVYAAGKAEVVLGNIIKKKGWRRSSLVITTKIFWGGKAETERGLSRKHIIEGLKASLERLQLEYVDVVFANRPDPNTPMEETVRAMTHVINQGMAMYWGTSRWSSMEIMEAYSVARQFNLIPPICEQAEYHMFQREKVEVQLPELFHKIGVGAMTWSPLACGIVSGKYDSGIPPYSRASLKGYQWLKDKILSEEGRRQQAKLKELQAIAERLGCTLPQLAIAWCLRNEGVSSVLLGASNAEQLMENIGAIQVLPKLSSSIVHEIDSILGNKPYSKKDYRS

NADPH fluorescence slope, inactive:
COc1ccc(-n2c(COc3ccccc3)nnc2SCc2ccc(C#N)cc2)cc1 -5.8e-05
Cc1ccc(Cn2c(C(=O)NCCCN3CCOCC3)cc3sccc32)cc1 1.1e-05
Cc1ccc(NC(=O)CS(=O)CC(=O)NCC2CCCO2)cc1 (stereo not given) 1.2e-05
CCN(CC)C(=O)CSc1nc2ccccc2c(=O)n1CCC(=O)NCc1ccc(F)cc1 5.1e-05
COc1ccccc1N1CCN(c2nc3ccccc3nc2C(C#N)C(=O)OC(C)C)CC1 (stereo not given) -0.000323
COc1ccc2cc(C#N)c(NC(C)C)nc2c1 -0.000141
Cc1nc2ccc(NC(=O)N3CCC(c4ccccc4)C3)cc2nc1C (stereo not given) 9.4e-06
COc1cc(=O)[nH]c(SCc2c(F)c(F)c(F)c(F)c2F)n1 -4e-05
CC(=O)Nc1ccc(S(=O)(=O)N(CC(=O)O)Cc2ccccc2)cc1 -4.6e-05
CCOC(=O)c1nnn(-c2nonc2N)c1CN1CCc2ccccc2C1 4.7e-05
CCOC(=O)N1CCC(NC(=O)c2ccc3c(c2)N(C)CCS3)CC1 1.7e-06
CCOC(=O)c1c(NCc2ccc3c(c2)OCO3)c2ccccc2[nH]c1=O -2.6e-05
O=S1(=O)Nc2c(ccc3cccnc23)-c2ccccc21 -0.000334
COc1ccc(CCN2C(=O)C3C4C=CC(C4)C3C2=O)cc1OC (stereo not given) -4e-05
CC(=O)NCCn1ccc2ccccc21 0.000103
C=CCn1c(=O)[nH]c2cc(C(=O)N3CCN(c4ccc(C(C)=O)cc4)CC3)ccc2c1=O 1.5e-05
O=C(CSc1nc2ccccc2c(=O)n1CCC(=O)N1CCCCC1)NCc1ccccc1 1.6e-05
COC(=O)C(F)(F)Sc1c(C)[nH]c2ccccc12 -1.5e-05
COCCN(C(=O)Cn1nnc2ccccc21)C(C(=O)NC1CCCC1)c1cc(OC)ccc1OC (stereo not given) 0.0001
COC(=O)C(C)C1Sc2ccccc2NC1=O (stereo not given) -5.2e-05
COc1ccc(CC(NC(C)=O)C(=O)NC2CCN(c3nc(C)cc(C)c3C#N)CC2)c(OC)c1 (stereo not given) -1.7e-05
Cc1ccc(CS(=O)(=O)CCC(=O)NCC2CCCO2)cc1 (stereo not given) -4.6e-05
COc1ccccc1-c1nc(C#N)c(N2CCN(c3ccccc3)CC2)o1 1.8e-05
COc1cccc(OCC(O)CN2CCN(CCO)CC2)c1 (stereo not given) -0.000292
Cc1ccc(C(=O)OCC(=O)c2ccc(Cl)s2)s1 0.000104
